Screens from PubChem.
PG9 Ab binder: binds the HIV-1 gp120 antibody PG9; TR-FRET gp120-PG9 antibody binding; inhibition, % at 6.7 µM; 0.43% of 360,000 active; AID 624416; in the data active = inhibition above about 8.5%
Granule exo inh: blocks lytic granule exocytosis. TALL-104 LAMP-1 surface exposure, flow cytometry; cells stimulated with thapsigargin and PMA. inhibition, % at 10 µM. AID 651702. 0.66% of 360,000 active;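 active = inhibition above about 55%, limit read from the data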
ABCB6 inh MLPCN: human ABCB6 transporter inhibition; Q9NP58; K562-ABCB6 porphyrin accumulation, flow cytometry, 1 h; hits give low values; fluorescence ratio to DMSO, % at 10 µM; 0.19% of 360,000 active; AID 602162;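 active = fluorescence ratio to DMSO below 75%, the collection mean minus 3 SD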;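 note: signal is porphyrin accumulated inside mitochondria; lower ratio means ABCB6 inhibition with less porphyrin fluorescence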
VLA-4 inh: inhibition in a human VLA-4 binding assay; VLA-4 expressing cells, ligand binding flow cytometry; inhibition, % (about 7 µM as worked out from the volumes in the protocol); 0.2% of 330,000 active; AID 2557; in the data active = inhibition above about 50%
Rev-erbA mod: Rev-erb alpha (human) modulation. Rev-erbα–FITC-DNA binding, fluorescence polarization, 90 min. activity, % at 10 µM. 0.79% of 370,000 active;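 active = activity above about 14%, limit read from the data; passing the limit was not always enough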
Target sequence (P20393 whole entry, looked up): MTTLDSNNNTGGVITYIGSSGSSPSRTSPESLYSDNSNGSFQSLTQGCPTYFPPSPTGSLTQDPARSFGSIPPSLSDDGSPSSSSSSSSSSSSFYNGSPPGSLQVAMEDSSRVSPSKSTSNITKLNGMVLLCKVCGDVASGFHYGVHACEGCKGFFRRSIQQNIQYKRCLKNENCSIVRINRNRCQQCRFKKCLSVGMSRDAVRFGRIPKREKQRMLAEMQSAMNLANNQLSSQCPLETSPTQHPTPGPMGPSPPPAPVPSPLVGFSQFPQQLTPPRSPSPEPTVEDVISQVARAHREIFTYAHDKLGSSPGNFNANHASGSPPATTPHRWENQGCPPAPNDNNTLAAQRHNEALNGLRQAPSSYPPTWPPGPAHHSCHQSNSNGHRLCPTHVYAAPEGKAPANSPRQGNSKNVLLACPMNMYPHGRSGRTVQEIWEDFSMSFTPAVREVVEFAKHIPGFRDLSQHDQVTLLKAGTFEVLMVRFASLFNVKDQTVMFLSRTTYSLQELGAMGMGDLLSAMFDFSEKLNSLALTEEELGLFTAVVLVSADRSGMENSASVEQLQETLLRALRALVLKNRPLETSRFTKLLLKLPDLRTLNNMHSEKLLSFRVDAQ
VLA-4 allo CP: confirmation of allosteric modulators of human VLA-4 integrin | inhibition, % at 6.7 µM | shares compounds with VLA-4 inh | 2% of 1,300 active | U937 cells, HUTS-21 LIBS mAb binding, flow cytometry; LDV ligand present at threefold Kd; in the data active = inhibition above about 40%
ABCB6 blocker 1: human ABCB6 transporter inhibition. K562-ABCB6 porphyrin accumulation, flow cytometry, 1 h; hits give low values. AID 602430. shares compounds with ABCB6 inh MLPCN. 700 tested, under 10 active. ratio response (% of DMSO), % at 10 µM;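 active = repeat-averaged ratio response below 75% of DMSO, the collection mean minus 3 SD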;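 note: median porphyrin fluorescence at 575 nm with 488 nm excitation from mitochondria; lower ratio means less porphyrin signal so ABCB6 inhibition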
PG9 binder conf: PG9 antibody binding, confirmed | shares compounds with PG9 Ab binder | TR-FRET PG9 antibody binding, biochemical | inhibition, % at 6.7 µM | 90% of 1,500 active; in the data active = inhibition above about 9%
PGV04 counter: PGV04 control antibody binding, counter-screen; TR-FRET PGV04 antibody-gp120 binding, biochemical; AID 651604; 95% of 1,500 active; shares compounds with PG9 Ab binder; inhibition, % at 6.7 µM; in the data active = inhibition above about 9.5%
Granule exo CP1: lytic granule exocytosis inhibition; AID 651954; shares compounds with Granule exo inh; TALL-104 cells, LAMP-1 externalization, flow cytometry; stimulated with PMA plus thapsigargin; inhibition, % at 10 µM; 11% of 1,500 active; in the data active = inhibition above about 60%
NR1D1 mod conf: Rev-erb alpha (human) modulation, hit confirmation; Rev-erb alpha FITC-DNA binding, fluorescence polarization, 90 min; activation, % at 25 µM; 61% of 3,000 active; shares compounds with Rev-erbA mod;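 active = activation at or above a set limit, or at least 3 SD above the negative control mean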
Each line names hits and unclear results; the compound was inactive in the other large screens (follow-up assays come after a bar, where shown). The list is not random: actives were taken first. Their share in the collection is about 2%.

Cc1cc(C(=O)Nc2ccc(Cl)c(Cl)c2)n(-c2ccccc2)n1	none (no result: PG9 Ab binder, Granule exo inh, ABCB6 inh MLPCN, VLA-4 inh)
O=C(Nc1ccccc1)OCc1cnc(Cl)s1	none | VLA-4 allo CP inactive
COc1cccc(NC(=O)CSc2nc3c(sc4ccccc43)c(=O)n2CCN(C)C)c1	none
CCOC(=O)c1nn(-c2ccccc2)c(=O)cc1SC(C)C	none
CCOC(=O)c1c(CSc2ccc(C)cc2)n(C)c2cc(Br)c(O)c(CN(C)C)c12	none
CCOC(=O)CC[C@@]1(C(=O)OCC)C[C@@H](CC(=O)N2CCSCC2)C(=O)N2CCCC=C21	none (no result: PG9 Ab binder, Granule exo inh, ABCB6 inh MLPCN, VLA-4 inh)
CCOC(=O)C1=C(C)C2C3C(=O)N(c4ccc(C)cc4C)C(=O)C3C1(C)C1C(=O)N(c3ccc(C)cc3C)C(=O)C21 (stereo not drawn)	none | VLA-4 allo CP inactive
COc1ccc(C(=O)OCC(=O)Nc2cc(C)c(C)cc2[N+](=O)[O-])cc1	ABCB6 inh MLPCN 57.0, VLA-4 inh 53.8 | VLA-4 allo CP inactive | ABCB6 blocker 1 inactive
C=CCn1c(C)cc(C2=NNC(=NC(C)(C)C)SC2)c1C	none | VLA-4 allo CP inactive
CCN1CCN(Cc2ccc(NC(=O)c3ccc(C)c(NC(=O)N4CCNC4=O)c3)cc2C(F)(F)F)CC1	none | VLA-4 allo CP inactive
CCN(CC)S(=O)(=O)c1ccc(N2CCOCC2)c(NC(=O)c2cccc3c(=O)c(C)c(-c4ccccc4)oc23)c1	none
COC(=O)C1=C(C)N(C)C(=NCc2ccc(OC)cc2)NC1c1ccc(Cl)cc1 (stereo not drawn)	none (no result: Granule exo inh, ABCB6 inh MLPCN, VLA-4 inh)
C/C=C(/C)C(=O)O[C@@H]1[C@H](OC(C)=O)[C@@]2(CO)C(CC1(C)C)C1=CCC3[C@@]4(C)CC[C@H](O[C@@H]5O[C@H](C(=O)O)[C@@H](O[C@@H]6O[C@H](CO)[C@@H](O)[C@H](O)[C@H]6O)[C@H](O)[C@H]5O[C@@H]5O[C@H](CO)[C@@H](O)[C@H](O)[C@H]5O)[C@](C)(CO)C4CC[C@@]3(C)[C@]1(C)C[C@H]2O (stereo partly drawn)	none (no result: PG9 Ab binder, Granule exo inh, ABCB6 inh MLPCN, VLA-4 inh)
N=c1sccn1CC(=O)NCCc1ccc(Cl)cc1Cl	VLA-4 inh 95.0 | VLA-4 allo CP inactive
COc1ccc(-c2ccc3c(n2)CCCN3S(=O)(=O)c2ccccc2C)cc1	none (no result: Granule exo inh, ABCB6 inh MLPCN, VLA-4 inh)
C=CCC[C@H](Cc1ccc(F)cc1)C(=O)OC[C@@H](C)NC(=O)[C@@H](CC=C)CC(=O)N[C@@H](CO)Cc1ccccc1	VLA-4 inh 63.1 (no result: PG9 Ab binder) | VLA-4 allo CP inactive
Cc1nc(NC(=O)c2ccc(-c3cc4ccccc4oc3=O)cc2)ccc1Br	Rev-erbA mod 35.6 | VLA-4 allo CP inactive | NR1D1 mod conf inactive
OC(CNCc1ccco1)Cn1c2ccc(Br)cc2c2cc(Br)ccc21 (stereo not drawn)	Granule exo inh 77.7, VLA-4 inh 66.6 | VLA-4 allo CP inactive | Granule exo CP1 inactive
N#Cc1ccc2nc(-c3ccc(CN4CCC(c5nc6ccccc6[nH]5)CC4)cc3)c(-c3ccccc3)nc2c1	none (no result: Granule exo inh, ABCB6 inh MLPCN, VLA-4 inh)
CC1CCCCN1C(=O)CSc1nc(C2CC2)nc2c1cnn2-c1ccccc1 (stereo not drawn)	none
Cc1cc(C)cc(NC(=O)Nc2cccc(S(N)(=O)=O)c2)c1	none
CCOC(=O)c1cccc(NC(=O)CN(C)S(=O)(=O)c2cc3ccccc3s2)c1	none (no result: PG9 Ab binder, Granule exo inh, ABCB6 inh MLPCN, VLA-4 inh)
Cc1ccc(-c2nn3c(C)nnc3c3ccccc23)cc1S(=O)(=O)NCc1ccco1	none | VLA-4 allo CP inactive
COc1cc(/C=C/c2noc(-c3ccccc3O)n2)cc(OC)c1OC	Rev-erbA mod 51.0 | VLA-4 allo CP inactive | NR1D1 mod conf 24.6
COCCN(Cc1cc2cc3c(cc2nc1Cl)OCO3)C(=O)Nc1ccc(OC)cc1	VLA-4 inh 54 | VLA-4 allo CP inactive
CCOC(=O)c1c(NC(=O)C2c3ccccc3Oc3ccccc32)sc(C(N)=O)c1C	PG9 Ab binder 33.4, Rev-erbA mod 40.5 | VLA-4 allo CP inactive | PG9 binder conf 28.3 | PGV04 counter 41.2 | NR1D1 mod conf 26.1
O=C(CNC(=O)c1sc2ccccc2c1Cl)NCc1cccc(C(F)(F)F)c1	PG9 Ab binder 15.4, VLA-4 inh 53.3, Rev-erbA mod 31.1 | VLA-4 allo CP inactive | PG9 binder conf 17.3 | PGV04 counter 19.1 | NR1D1 mod conf 17.3
COc1ccc([C@H]2C(C(=O)O)=C[C@@H](CC3CCCC3)N2S(=O)(=O)c2ccc(C)cc2)cc1OC	none | VLA-4 allo CP inactive
COc1cccc(-c2sc3ccc(OC)cc3c2-c2ccc(C(N)=O)cc2)c1	none
CCOC(=O)N1CCN(C(=O)CN(C)S(=O)(=O)c2ccc3c(c2)C(C)(C)C(=O)N3C)CC1	none | VLA-4 allo CP inactive
O=C(Nc1ccc(Cl)cc1)OC[C@@H]1CSCCS(=O)(=O)N1	none (no result: Granule exo inh, ABCB6 inh MLPCN, VLA-4 inh)
COc1cc2c(cc1OC)C(c1cc(OC)c(OC)cc1[N+](=O)[O-])N(C(C)=O)CC2 (stereo not drawn)	none | VLA-4 allo CP inactive
O=C1NN(c2ccccc2)C(=O)/C1=C/c1cccs1	none (no result: Granule exo inh, ABCB6 inh MLPCN) | VLA-4 allo CP inactive
CC1CN(C(=O)Cn2c(=O)oc3ccccc32)CC(C)O1 (stereo not drawn)	none | VLA-4 allo CP inactive
O=C(C1CCC(CNS(=O)(=O)c2cccc3cccnc23)CC1)N1CCc2ccccc21 (stereo not drawn)	VLA-4 inh 52.7 | VLA-4 allo CP inactive
Cc1ncc2c(n1)-c1cc(F)ccc1SC2	none
Cc1ccc(NC(=O)C2CCN(C(=O)c3ccccc3C)CC2)nc1	none | VLA-4 allo CP inactive
CCOC(=O)CNS(=O)(=O)c1cc(-c2nnc(Nc3ccc4c(c3)OCO4)c3ccccc23)ccc1C	VLA-4 inh 61.0 | VLA-4 allo CP inactive
COC(=O)c1sc(NC(=O)COc2c(C)cccc2C)nc1C	none
COc1ccccc1CNC(=O)C(C)NS(=O)(=O)c1ccccc1 (stereo not drawn)	none | VLA-4 allo CP inactive
CCCC1CCC2(CCC(=O)N2CCC#N)CC1 (stereo not drawn)	none (no result: PG9 Ab binder, Granule exo inh, ABCB6 inh MLPCN, VLA-4 inh)
COc1ccc([C@@]2(O)c3c(ccc(CC=C(C)C)c3O)NC(=O)[C@@H]2OC)cc1	none | VLA-4 allo CP inactive
CCCCCCCCN1C(=O)[C@@H](CC(=O)NCCCOC)C[C@@]2(C(=O)OC)C1=C[C@H](C1CCCC1)O[C@@H]2C	none (no result: Granule exo inh, ABCB6 inh MLPCN, VLA-4 inh)
CCNc1nc2c(c(=O)n(C)c(=O)n2C)n1Cc1ccc(Cl)cc1	VLA-4 inh 56.6 | VLA-4 allo CP inactive
CC(=O)c1ccc([C@H](O)[C@H](C)C(=O)N(C)c2ccccc2)cc1	none (no result: PG9 Ab binder, Granule exo inh, ABCB6 inh MLPCN, VLA-4 inh)
CCC(=O)c1cn(CC(=O)Nc2cccc(OC)c2)c2ccccc12	Rev-erbA mod 25.7 | VLA-4 allo CP inactive | NR1D1 mod conf inactive
Cc1ccc(S(=O)(=O)N2CCOCC2)cc1NC(=O)COC(=O)c1cccnc1Cl	none
CCOC(=O)C1=C(C)C2C3C(=O)N(c4ccccc4C)C(=O)C3C1(C)C1C(=O)N(c3ccccc3C)C(=O)C21 (stereo not drawn)	none
